Several values for one entry are separate records, joined by “and”; a condition that tells them apart may be missing. Identical values can stand only once. Results filed as inconclusive are left out. Activity calls are given as the source filed them. Unless noted, calls follow the shape of the dose curve; as a rule, active = well fitted curve in either direction with a large enough effect (not every such curve was filed as active); inconclusive = small, poorly fitted or top-dose-only effect, or another doubt; inactive = flat fitted curve, though single readings scatter.
Tests used:
[1] = AP1 Signaling Pathway (AID 357); conditions: ME-180 AP-1-bla reporter, EGF-induced, beta-lactamase ratio, 5 h;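 also: ME-180 reporter cells stimulated with EGF at its EC50 level; % is scaled to controls: 0 for no effect and ±100 for the full control effect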
Method in brief: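 A ratiometric CCF4 readout (405 nm excitation; 460 and 530 nm emission) quantified AP-1-driven beta-lactamase in ME-180 cells after 5 h with compound and EC50 EGF; AC50 values were derived for activators and inhibitors.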

[2] = molecular target: Cytochrome P450 1A2 (Homo sapiens) (UniProt P05177); assay: p450-cyp1a2 (AID 410; calls by dose curve;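 also: -100% = full effect of reference inhibitor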)
Chain of Cytochrome P450 1A2 (Homo sapiens) (P05177 whole entry, looked up): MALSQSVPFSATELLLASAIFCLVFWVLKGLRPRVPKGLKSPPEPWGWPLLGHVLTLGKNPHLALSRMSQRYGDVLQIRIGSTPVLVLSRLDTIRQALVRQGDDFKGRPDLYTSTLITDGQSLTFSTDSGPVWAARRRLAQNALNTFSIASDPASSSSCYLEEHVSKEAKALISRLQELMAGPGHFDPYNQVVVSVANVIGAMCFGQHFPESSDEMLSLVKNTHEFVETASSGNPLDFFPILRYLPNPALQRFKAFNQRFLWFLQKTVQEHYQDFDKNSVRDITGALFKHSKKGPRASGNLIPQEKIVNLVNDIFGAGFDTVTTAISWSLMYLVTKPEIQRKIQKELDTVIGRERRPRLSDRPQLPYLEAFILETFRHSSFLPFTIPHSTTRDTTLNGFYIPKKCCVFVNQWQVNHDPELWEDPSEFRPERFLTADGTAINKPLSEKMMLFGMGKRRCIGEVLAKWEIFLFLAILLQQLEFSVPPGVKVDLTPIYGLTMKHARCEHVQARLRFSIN
Method in brief: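 Inhibition was calculated relative to 57 uM furafylline (full inhibition). The reaction used human CYP1A2 at 20nM with Luciferin-ME at its Km, 100uM, driven by an NADPH-regenerating system for 60 min at room temperature.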

[3] = NFAT Signaling Pathway (AID 444); conditions: Jurkat NFAT-bla M1, carbachol, beta-lactamase ratio, 5 h;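 also: carbachol stimulus at about its EC50 of 1 µM final; % is scaled to controls: 0 for no effect and ±100 for the full control effect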
Method in brief: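 Jurkat cells with NFAT-driven β-lactamase reporter and co-expressed M1 receptor, stimulated with carbachol (final 1 uM, ~EC50), compound titration, 5 h at 37 °C. CCF4 loaded 1 h at RT; 460/530 nm ratio gave %activity and AC50.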

[4] = Stat Signaling Pathway (AID 446); conditions: ME-180 SIE beta-lactamase reporter, IL-6 stimulated, 5 h;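 also: ME-180 cervical cancer cells given 40 pM IL-6 alongside compound; SIE-controlled beta-lactamase reporter measured as 460/530 nm FRET emission ratio; % is scaled to controls: 0 for no effect and ±100 for the full control effect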
Method in brief: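 Reporter line: ME-180 cervical carcinoma, SIE-beta-lactamase. Treatment: compound with 40 pM IL-6, 5 hrs, 37 C, in low-serum OPTI-MEM with 10 mM HEPES pH 7.3. Detection: 460/530 nm fluorescence.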

[5] = molecular target: Glucocorticoid receptor (Homo sapiens) (UniProt P04150); assay: GR-GFP Redistribution (AID 450;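 active = compounds whose dose series gives a full or clear partial fitted curve of increased nuclear translocation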; also: potency is read from the fitted curve at half-maximal effect); conditions: U2OS GR-GFP nuclear translocation, laser cytometry, 2 h
Chain of Glucocorticoid receptor (Homo sapiens) (P04150 whole entry, looked up, the tested form may be a part): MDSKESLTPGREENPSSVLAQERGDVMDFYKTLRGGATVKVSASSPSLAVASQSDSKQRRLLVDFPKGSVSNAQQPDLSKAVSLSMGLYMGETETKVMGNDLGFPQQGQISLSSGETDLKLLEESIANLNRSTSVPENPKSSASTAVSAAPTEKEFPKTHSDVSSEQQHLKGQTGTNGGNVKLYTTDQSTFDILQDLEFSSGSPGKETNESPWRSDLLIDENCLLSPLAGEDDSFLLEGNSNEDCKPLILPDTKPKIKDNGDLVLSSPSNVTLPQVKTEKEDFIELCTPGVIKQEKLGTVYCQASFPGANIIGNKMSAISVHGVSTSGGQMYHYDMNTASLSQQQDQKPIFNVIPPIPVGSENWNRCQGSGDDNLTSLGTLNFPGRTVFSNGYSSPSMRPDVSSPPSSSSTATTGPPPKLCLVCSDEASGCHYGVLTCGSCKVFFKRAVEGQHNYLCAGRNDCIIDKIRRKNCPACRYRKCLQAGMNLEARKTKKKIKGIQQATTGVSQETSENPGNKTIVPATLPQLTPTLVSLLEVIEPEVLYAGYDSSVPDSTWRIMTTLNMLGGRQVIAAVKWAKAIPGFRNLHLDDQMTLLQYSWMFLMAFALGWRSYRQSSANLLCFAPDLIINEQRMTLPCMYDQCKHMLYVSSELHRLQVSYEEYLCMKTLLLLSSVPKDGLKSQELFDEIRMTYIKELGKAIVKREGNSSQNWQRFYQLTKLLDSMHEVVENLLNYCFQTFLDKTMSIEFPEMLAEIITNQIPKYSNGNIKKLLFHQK

[6] = molecular target: Glucocorticoid receptor (Homo sapiens) (UniProt P04150); assay: GR-EFC Redistribution (AID 451; calls by dose curve; also: potency is read from the fitted curve at half-maximal effect); conditions: CHO-K1 GR-EFC translocation, beta-gal luminescence, 2 h
Method in brief: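 CHO-K1 cells expressing nuclear EA and GR-ED fragments of b-gal; compounds titrated up to 46 uM final, 2 h at 37 C. GR nuclear translocation read as complemented b-gal luminescence after 1 h RT detection.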

[7] = molecular target: Mitogen-activated protein kinase 10 (Mus musculus) (UniProt Q61831); assay: JNK3 AlphaScreen Assay (AID 530);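 also: kinase came from lysate of stimulated human HepG2 cells; signal reports phosphorylation of biotinylated GST-cJun 1-79 at Ser73 with 10 µM ATP; % is scaled to controls: 0 for no effect and ±100 for the full control effect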
Method in brief: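 qHTS format: compounds tested as titrations against IL-1beta/TNF-alpha-activated HepG2 lysate JNK3 with biotin-GST-cJun substrate and 10 uM ATP at room temperature. Loss of anti-phospho-cJun AlphaScreen signal indicates inhibition.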

[8] = molecular target: 3',5'-cyclic-AMP phosphodiesterase 4B (Homo sapiens) (UniProt Q07343); assay: qHTS Assay for Inhibitors of PDE-IV (AID 607; active = well fitted activation curve with a large enough effect in the main read-out, with a control signal flat, not every such curve was filed as active; also: % of control where 0% means no effect)
Chain of 3',5'-cyclic-AMP phosphodiesterase 4B (Homo sapiens) (Q07343 whole entry, looked up): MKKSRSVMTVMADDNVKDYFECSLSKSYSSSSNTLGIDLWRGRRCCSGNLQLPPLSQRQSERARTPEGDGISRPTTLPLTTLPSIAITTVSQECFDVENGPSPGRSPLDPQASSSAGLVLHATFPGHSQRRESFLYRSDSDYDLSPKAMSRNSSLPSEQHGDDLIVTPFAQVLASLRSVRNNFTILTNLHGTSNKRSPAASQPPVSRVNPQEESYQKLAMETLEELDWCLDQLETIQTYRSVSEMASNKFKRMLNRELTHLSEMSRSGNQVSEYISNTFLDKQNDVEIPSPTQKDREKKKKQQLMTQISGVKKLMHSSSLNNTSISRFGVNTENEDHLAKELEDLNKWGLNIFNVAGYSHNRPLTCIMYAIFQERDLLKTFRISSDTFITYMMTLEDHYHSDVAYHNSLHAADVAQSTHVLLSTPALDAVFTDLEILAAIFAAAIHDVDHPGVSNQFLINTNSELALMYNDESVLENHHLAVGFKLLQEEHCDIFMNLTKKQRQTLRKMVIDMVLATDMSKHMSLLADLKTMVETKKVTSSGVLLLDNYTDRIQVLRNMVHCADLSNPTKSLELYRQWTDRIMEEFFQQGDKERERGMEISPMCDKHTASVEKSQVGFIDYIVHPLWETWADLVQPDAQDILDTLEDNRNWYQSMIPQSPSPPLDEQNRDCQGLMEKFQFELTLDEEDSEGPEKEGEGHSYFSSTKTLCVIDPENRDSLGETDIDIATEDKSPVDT
Method in brief: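 Cell-based read-out of cAMP via a modified cyclic nucleotide-gated channel and membrane potential dye (535/590 nm) in HEK293 cells expressing PDE4 endogenously. Compounds tested up to 22.9 uM final; 100 uM RO 20-1724 reference.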

[9] = molecular target: alpha-glucosidase (Oryza sativa, rice) (UniProt Q653V4); assay: Counterscreen for Glucocerebrosidase Inhibitors: qHTS Assay for Rice alpha-Glucosidase at pH 5.0 (AID 997; active = well fitted curve in the direction sought with a large enough effect; an effect the other way counts as inactive or inconclusive;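 also: 0% = full activity with enzyme and -100% = basal without enzyme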)
Method in brief: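 Rice alpha-glucosidase (4 nM final) with 400 uM 4-methylumbelliferyl-alpha-D-glucopyranoside in citrate buffer pH 5.0, 20 min at room temperature, stopped at pH 10; fluorescence 365/440 nm, compounds 0.7 nM–77 uM, AC50 from Hill fits.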

[10] = qHTS Assay for Lipid Storage Modulators (AID 1519; calls by dose curve); conditions: Drosophila S3 cells, BODIPY lipid droplet/cell ratio, laser cytometry, cells loaded with oleic acid
Method in brief: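 Cells seeded at 5,000 per well were treated with compounds over a concentration series and loaded with oleic acid (400 uM, as added). Lipid droplet fluorescence (488 nm excitation, 500-530 nm channel) was read by laser-scanning cytometry and normalized to 20 uM Triacsin C.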

[11] = molecular target: ATP-dependent 6-phosphofructokinase (Trypanosoma brucei brucei) (UniProt O15648); assay: qHTS Assay to Find Inhibitors of T. brucei phosphofructokinase: hit validation (AID 492961; active = well fitted curve in the direction sought with a large enough effect; an effect the other way counts as inactive or inconclusive; also: % is scaled to controls: 0 for no effect and ±100 for the full control effect)
Chain of ATP-dependent 6-phosphofructokinase (Trypanosoma brucei brucei) (O15648 whole entry, looked up): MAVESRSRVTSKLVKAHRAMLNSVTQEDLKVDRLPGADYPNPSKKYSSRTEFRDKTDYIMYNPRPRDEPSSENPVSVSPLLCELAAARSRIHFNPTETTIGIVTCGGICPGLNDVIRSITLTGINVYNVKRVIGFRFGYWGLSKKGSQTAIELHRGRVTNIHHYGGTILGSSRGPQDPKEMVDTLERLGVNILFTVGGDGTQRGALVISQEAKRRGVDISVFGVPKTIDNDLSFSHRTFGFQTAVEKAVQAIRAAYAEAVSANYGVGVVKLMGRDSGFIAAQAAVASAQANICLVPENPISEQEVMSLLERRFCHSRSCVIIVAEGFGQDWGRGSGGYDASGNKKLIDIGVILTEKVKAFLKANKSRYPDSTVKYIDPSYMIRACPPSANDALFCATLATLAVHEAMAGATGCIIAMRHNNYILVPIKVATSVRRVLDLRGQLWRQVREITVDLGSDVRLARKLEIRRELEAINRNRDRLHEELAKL
Method in brief: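 Luminescence from ADP-Glo reports ADP generated as T. brucei PFK (1.25 nM) phosphorylates 0.5 mM fructose-6-phosphate using 0.1 mM ATP. Reactions ran 45 min at room temperature, pH 8.0.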

[12] = molecular target: Luciferin 4-monooxygenase (Photinus pyralis) (UniProt P08659); assay: Biochemical firefly luciferase enzyme assay for NPC (AID 624030; active = well fitted curve in the direction sought with a large enough effect; an effect the other way counts as inactive or inconclusive;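 also: purified P. pyralis luciferase at 10 nM with luciferin and ATP substrate; 0% = DMSO and -100% = full luciferase inhibition by PTC124 control; nearly all actives have a fitted effect of over 70% in size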)
Chain of Luciferin 4-monooxygenase (Photinus pyralis) (P08659 whole entry, looked up): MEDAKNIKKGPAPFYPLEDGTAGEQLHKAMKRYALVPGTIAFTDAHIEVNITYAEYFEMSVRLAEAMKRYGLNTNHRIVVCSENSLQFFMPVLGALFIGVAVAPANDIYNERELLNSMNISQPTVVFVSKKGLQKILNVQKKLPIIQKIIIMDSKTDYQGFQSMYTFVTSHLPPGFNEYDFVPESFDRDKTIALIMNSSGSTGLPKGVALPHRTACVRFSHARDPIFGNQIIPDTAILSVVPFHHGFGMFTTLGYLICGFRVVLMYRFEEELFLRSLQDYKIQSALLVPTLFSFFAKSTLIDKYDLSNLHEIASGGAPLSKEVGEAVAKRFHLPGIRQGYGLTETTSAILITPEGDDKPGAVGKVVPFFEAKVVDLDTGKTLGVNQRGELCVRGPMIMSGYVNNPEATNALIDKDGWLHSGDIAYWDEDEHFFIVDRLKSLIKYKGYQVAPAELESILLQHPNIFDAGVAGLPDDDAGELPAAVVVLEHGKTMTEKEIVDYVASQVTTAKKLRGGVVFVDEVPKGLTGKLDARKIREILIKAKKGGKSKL
Method in brief: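 Purified P. pyralis luciferase at 10 nM in 50 mM Tris Acetate (final), luminescence read within 5 minutes of enzyme addition to compounds. Activity normalised to PTC124 versus DMSO; concentration-response curves classed by r2, magnitude and activity.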

[13] = qHTS profiling for inhibitors of Plasmodium falciparum proliferation (AID 504749; active = well fitted curve in the direction sought with a large enough effect; an effect the other way counts as inactive or inconclusive; also: potency is read from the fitted curve at half-maximal effect;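 as to activity, negative = inhibition: 0% = DMSO vehicle and full inhibition = artemisinin control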; as to all read-outs here: nearly all actives have a fitted effect of over 60% in size); conditions: P. falciparum in erythrocytes, SYBR Green DNA, 72 h; for activity, negative = inhibition: at 28.7 µM (top of the series)
Method in brief: (§1)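 Readout was DNA-dye fluorescence from lysed cultures, ex 485/em 535 nm. Parasitized red cells had grown 72 h with compound; data scaled between 0.29 uM artemisinin and DMSO wells and corrected using vehicle-only plates.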

AS120 = assay: as above; conditions: P. falciparum in erythrocytes, SYBR Green DNA, 72 h; series mostly up to 28.7 µM
Method in brief: as §1

CP238 = assay: as above; conditions: P. falciparum in erythrocytes, SYBR Green DNA, 72 h; series mostly up to 12.8 µM
Method in brief: as §1

CP250 = assay: as above; conditions: P. falciparum in erythrocytes, SYBR Green DNA, 72 h; series mostly up to 12.8 µM
Method in brief: as §1

CP262 = assay: as above; conditions: P. falciparum in erythrocytes, SYBR Green DNA, 72 h; series mostly up to 12.8 µM
Method in brief: as §1

CP265 = assay: as above; conditions: P. falciparum in erythrocytes, SYBR Green DNA, 72 h; series mostly up to 12.8 µM
Method in brief: as §1

FAB9 = assay: as above; conditions: P. falciparum in erythrocytes, SYBR Green DNA, 72 h; series mostly up to 12.8 µM
Method in brief: as §1

[14] = molecular target: Ubiquitin carboxyl-terminal hydrolase 1 (Homo sapiens) (UniProt O94782); assay: Inhibitors of USP1/UAF1: Pilot qHTS (AID 504865; active = well fitted curve in the direction sought with a large enough effect; an effect the other way counts as inactive or inconclusive;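 also: rhodamine fluorescence freed from ubiquitin-rhodamine substrate followed over time; top concentration of the series differs between compounds; % is scaled to controls: 0 for no effect and ±100 for the full control effect; nearly all actives have a fitted effect of over 35% in size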)
Chain of Ubiquitin carboxyl-terminal hydrolase 1 (Homo sapiens) (O94782 whole entry, looked up): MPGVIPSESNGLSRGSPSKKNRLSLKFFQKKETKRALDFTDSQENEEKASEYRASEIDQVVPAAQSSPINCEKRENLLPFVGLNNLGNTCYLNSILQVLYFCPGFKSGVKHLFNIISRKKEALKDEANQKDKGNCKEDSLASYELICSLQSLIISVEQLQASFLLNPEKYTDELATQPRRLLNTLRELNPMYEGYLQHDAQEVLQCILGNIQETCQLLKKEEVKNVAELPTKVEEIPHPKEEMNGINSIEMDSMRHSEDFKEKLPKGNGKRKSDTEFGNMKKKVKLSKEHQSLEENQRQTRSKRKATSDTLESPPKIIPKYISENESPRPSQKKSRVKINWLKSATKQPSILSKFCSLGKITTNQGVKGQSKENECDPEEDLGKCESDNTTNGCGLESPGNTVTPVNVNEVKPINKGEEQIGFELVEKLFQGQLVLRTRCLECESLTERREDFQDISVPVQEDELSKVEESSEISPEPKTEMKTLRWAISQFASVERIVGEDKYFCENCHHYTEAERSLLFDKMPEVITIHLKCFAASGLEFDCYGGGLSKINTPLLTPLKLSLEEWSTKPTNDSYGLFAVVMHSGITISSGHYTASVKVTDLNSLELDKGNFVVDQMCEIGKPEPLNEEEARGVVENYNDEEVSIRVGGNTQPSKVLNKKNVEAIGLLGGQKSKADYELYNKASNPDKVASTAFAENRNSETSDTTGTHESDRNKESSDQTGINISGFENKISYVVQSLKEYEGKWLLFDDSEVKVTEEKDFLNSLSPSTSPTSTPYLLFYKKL
Method in brief: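 USP1/UAF1 complex at 1 nM preincubated 15 min at room temperature with compound, then Ub-Rho substrate added at 150 nM final. Fluorescence (480/540 nm) read kinetically in 50 mM HEPES pH 7.8, 0.5 mM EDTA, 1 mM TCEP, 0.1 mg/ml BSA, 0.01% Tween-20.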

[15] = measured here: cell count channel max response
[16] = measured here: lipid channel max response
[17] = at 7.69 µM (top of the series) unless noted

SMILES: CC(=O)OCC1=C(C(=O)O)N2C(=O)[C@@H](NC(=O)CSc3ccncc3)[C@@H]2SC1
- activity change, negative = inhibition ([1]; at 17.2 µM (top of the series)): 9.51% (inactive)
- activity change, negative = inhibition ([1]; at 38 µM (top of the series)): 11% (inactive)
- Potency [2]: inactive
- activity change, negative = inhibition ([3]; at 17.2 µM (top of the series)): 7.12% (inactive)
- activity change, negative = inhibition ([3]; at 38 µM (top of the series)): 4.33% (inactive)
- activity, negative = inhibition ([4]; at 17.2 µM (top of the series)): 8.61% (inactive)
- activity, negative = inhibition ([4]; at 38 µM (top of the series)): -9.45% (inactive)
- Potency [5]: > 46 µM (inactive) and > 20.6 µM (inactive)
- Potency [6]: > 46 µM (inactive) and > 20.6 µM (inactive)
- Potency [7]: inactive
- Potency [8]: inactive
- outcome [9]: inactive
- activity change, negative = inhibition ([10]; at 25.7 µM (top of the series)): -4.27% (inactive)
- max response [10, 15]: -7.14%
- max response [10, 16]: -13.2%
- outcome [11]: inactive
- outcome [12]: inactive
- activity, negative = inhibition ([13]; parasite line A): -4.5% (inactive)
- activity, negative = inhibition ([13]; parasite line B): -4.99% (inactive)
- Potency (AS120): inactive
- Potency (CP238): inactive
- Potency (CP250): inactive
- Potency (CP262): inactive
- Potency (CP265): inactive
- Potency (FAB9): inactive

SMILES: Cc1cccc(CNc2ncnc3ccc(-c4cccc(NS(C)(=O)=O)c4)cc23)c1
- activity change, negative = inhibition [3, 17]: 12.3% (inactive)
- activity, negative = inhibition [4, 17]: -1.79% (inactive)
- Potency [5]: > 46 µM (inactive)
- Potency [6]: > 46 µM (inactive)
- Potency [7]: inactive
- Potency [8]: inactive
- activity change, negative = inhibition ([10]; at 57.5 µM (top of the series)): -4.87% (inactive)
- max response [10, 15]: -15.4%
- max response [10, 16]: -18.6%

SMILES: CN(Cc1cnc2nc(N)nc(N)c2n1)c1ccc(C(=O)N[C@H](CCC(=O)O)C(=O)O)cc1
- activity change, negative = inhibition ([1]; at 17.2 µM (top of the series)): 13.9% (inactive)
- activity change, negative = inhibition ([1]; at 38 µM (top of the series)): 2.91% (inactive) and 5.9% (inactive)
- Potency [2]: inactive
- activity change, negative = inhibition ([3]; at 17.2 µM (top of the series)): -38.1% (inactive)
- activity change, negative = inhibition ([3]; at 38 µM (top of the series)): -4.84% (inactive) and 12.6% (inactive)
- activity, negative = inhibition ([4]; at 17.2 µM (top of the series)): 8.48% (inactive)
- activity, negative = inhibition ([4]; at 38 µM (top of the series)): -1.61% (inactive) and 15.7% (inactive)
- Potency [7]: inactive
- Potency [8]: inactive
- activity change, negative = inhibition ([10]; at 25.7 µM (top of the series)): 0.922% (inactive)
- max response [10, 15]: -1.52%
- max response [10, 16]: -2.14%

SMILES: NC(=O)c1cc[n+](CC2=C(C(=O)O)N3C(=O)[C@@H](NC(=O)[C@H](c4ccccc4)S(=O)(=O)[O-])[C@@H]3SC2)cc1
- activity change, negative = inhibition ([1]; at 17.2 µM (top of the series)): 2.93% (inactive)
- activity change, negative = inhibition ([1]; at 38 µM (top of the series)): -7.21% (inactive)
- Potency [2]: inactive
- activity change, negative = inhibition ([3]; at 17.2 µM (top of the series)): 5.18% (inactive)
- activity change, negative = inhibition ([3]; at 38 µM (top of the series)): 3.09% (inactive)
- activity, negative = inhibition ([4]; at 17.2 µM (top of the series)): 0.394% (inactive)
- activity, negative = inhibition ([4]; at 38 µM (top of the series)): 0.148% (inactive)
- Potency [7]: inactive
- Potency [8]: inactive
- outcome [9]: inactive
- activity change, negative = inhibition ([10]; at 25.7 µM (top of the series)): -1.52% (inactive)
- max response [10, 15]: -10.2%
- max response [10, 16]: -11.3%
- outcome [11]: inactive
- Potency [14]: inactive
- outcome [12]: inactive
- Potency ([13]; parasite line A): 3.55 µM (active)
- Potency ([13]; parasite line B): 3.55 µM (active)
- Potency (AS120): 3.16 µM (active)
- Potency (CP238): 3.55 µM (active)
- Potency (CP250): 3.98 µM (active)
- Potency (CP262): inactive
- Potency (CP265): 1.41 µM (active)
- Potency (FAB9): 3.16 µM (active)
